# Experimental data: ChEMBL document CHEMBL2218924, “A broad activity screen in support of a chemogenomic map for kinase signalling research and drug discovery” (Biochem J, 2013)
# Key:
# [1] = biological target: Tyrosine-protein kinase SYK (Homo sapiens) (UniProt P43405); conditions: at 10 µM
# [2] = biological target: T1, Mitogen-activated protein kinase kinase kinase 7 (Homo sapiens) (UniProt O43318); conditions: at 10 µM
# T1 sequence (whole entry): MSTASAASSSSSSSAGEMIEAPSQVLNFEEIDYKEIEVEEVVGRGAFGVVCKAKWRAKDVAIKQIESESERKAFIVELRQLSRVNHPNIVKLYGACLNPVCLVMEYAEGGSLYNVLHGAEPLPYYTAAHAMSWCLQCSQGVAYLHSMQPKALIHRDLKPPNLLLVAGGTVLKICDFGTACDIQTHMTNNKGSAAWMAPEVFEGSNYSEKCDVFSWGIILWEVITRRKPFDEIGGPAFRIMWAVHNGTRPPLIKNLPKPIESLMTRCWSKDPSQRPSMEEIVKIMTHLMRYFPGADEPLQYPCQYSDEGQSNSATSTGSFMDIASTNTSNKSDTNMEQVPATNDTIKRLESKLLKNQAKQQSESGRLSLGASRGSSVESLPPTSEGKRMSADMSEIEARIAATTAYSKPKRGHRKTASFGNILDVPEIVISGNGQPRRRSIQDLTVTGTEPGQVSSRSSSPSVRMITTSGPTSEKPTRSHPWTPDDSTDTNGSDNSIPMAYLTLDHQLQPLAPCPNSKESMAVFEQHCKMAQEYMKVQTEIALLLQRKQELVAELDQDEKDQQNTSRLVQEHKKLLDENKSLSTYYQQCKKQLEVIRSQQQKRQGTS
# [3] = biological target: T2, Serine/threonine-protein kinase TAO1 (Homo sapiens) (UniProt Q7L7X3); conditions: at 1 µM
# T2 sequence (whole entry): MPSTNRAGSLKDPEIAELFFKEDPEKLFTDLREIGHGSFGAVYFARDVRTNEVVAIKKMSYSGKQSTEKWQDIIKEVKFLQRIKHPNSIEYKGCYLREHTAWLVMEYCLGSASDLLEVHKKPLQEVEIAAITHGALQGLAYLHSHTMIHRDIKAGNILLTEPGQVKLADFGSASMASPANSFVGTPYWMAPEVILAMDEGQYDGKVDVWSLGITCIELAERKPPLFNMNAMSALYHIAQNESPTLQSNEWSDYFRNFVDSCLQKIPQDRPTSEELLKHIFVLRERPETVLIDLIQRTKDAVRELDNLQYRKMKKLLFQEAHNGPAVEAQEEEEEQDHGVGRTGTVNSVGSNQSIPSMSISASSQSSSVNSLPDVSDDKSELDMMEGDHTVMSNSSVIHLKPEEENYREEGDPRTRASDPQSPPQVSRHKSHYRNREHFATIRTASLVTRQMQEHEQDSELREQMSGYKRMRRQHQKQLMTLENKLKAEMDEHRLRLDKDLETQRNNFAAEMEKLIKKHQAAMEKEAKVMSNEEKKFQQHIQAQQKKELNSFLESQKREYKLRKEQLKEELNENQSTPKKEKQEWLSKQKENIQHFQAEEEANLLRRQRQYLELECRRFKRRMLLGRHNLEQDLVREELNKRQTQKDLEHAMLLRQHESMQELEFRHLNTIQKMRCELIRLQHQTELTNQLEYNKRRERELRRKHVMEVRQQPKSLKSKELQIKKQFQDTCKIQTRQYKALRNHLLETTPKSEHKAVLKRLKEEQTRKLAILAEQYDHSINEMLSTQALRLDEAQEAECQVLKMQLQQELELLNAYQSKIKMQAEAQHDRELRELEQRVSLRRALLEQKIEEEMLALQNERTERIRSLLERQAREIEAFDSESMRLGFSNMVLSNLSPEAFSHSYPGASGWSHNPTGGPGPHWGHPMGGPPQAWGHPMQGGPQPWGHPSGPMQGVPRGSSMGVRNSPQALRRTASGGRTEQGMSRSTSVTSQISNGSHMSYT
# [4] = biological target: T2, Serine/threonine-protein kinase TAO1 (Homo sapiens); conditions: at 10 µM
# [5] = biological target: T3, Serine/threonine-protein kinase TAO2 (Homo sapiens) (UniProt Q9UL54); conditions: at 1 µM
# T3 sequence (whole entry): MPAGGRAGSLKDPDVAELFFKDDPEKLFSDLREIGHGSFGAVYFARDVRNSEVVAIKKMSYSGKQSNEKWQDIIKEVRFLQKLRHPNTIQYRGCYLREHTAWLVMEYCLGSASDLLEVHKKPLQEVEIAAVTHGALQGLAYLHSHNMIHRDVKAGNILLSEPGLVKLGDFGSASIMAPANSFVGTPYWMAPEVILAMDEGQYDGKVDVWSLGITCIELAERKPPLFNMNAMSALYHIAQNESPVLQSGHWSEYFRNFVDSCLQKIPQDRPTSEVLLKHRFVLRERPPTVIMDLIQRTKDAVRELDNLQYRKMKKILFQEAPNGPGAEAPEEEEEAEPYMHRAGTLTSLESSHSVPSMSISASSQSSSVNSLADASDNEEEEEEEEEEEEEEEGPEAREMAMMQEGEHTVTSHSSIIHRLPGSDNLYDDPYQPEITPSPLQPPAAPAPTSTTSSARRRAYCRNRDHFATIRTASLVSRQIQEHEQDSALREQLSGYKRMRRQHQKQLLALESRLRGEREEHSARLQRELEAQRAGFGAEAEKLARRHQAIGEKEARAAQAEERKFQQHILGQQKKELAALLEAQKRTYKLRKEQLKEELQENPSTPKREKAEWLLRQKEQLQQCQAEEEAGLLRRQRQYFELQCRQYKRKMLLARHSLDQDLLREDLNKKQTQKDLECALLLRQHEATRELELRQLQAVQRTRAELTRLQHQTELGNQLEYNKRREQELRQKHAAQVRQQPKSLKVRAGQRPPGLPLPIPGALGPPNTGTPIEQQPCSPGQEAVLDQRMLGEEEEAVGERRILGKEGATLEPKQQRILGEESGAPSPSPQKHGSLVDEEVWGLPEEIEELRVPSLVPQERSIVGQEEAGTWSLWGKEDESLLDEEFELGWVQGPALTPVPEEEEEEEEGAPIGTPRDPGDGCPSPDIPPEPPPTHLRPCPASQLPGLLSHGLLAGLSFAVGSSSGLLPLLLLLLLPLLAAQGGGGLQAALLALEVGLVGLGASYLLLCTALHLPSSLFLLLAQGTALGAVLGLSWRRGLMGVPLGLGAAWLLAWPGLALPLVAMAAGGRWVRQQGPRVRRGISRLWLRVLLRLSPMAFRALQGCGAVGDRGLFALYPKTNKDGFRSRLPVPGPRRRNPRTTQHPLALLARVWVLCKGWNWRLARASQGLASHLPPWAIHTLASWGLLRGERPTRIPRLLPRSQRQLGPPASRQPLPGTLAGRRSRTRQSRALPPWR
# [6] = biological target: T3, Serine/threonine-protein kinase TAO2 (Homo sapiens); conditions: at 10 µM
# [7] = biological target: T4, Serine/threonine-protein kinase TAO3 (Homo sapiens) (UniProt Q9H2K8); conditions: at 1 µM
# T4 sequence (whole entry): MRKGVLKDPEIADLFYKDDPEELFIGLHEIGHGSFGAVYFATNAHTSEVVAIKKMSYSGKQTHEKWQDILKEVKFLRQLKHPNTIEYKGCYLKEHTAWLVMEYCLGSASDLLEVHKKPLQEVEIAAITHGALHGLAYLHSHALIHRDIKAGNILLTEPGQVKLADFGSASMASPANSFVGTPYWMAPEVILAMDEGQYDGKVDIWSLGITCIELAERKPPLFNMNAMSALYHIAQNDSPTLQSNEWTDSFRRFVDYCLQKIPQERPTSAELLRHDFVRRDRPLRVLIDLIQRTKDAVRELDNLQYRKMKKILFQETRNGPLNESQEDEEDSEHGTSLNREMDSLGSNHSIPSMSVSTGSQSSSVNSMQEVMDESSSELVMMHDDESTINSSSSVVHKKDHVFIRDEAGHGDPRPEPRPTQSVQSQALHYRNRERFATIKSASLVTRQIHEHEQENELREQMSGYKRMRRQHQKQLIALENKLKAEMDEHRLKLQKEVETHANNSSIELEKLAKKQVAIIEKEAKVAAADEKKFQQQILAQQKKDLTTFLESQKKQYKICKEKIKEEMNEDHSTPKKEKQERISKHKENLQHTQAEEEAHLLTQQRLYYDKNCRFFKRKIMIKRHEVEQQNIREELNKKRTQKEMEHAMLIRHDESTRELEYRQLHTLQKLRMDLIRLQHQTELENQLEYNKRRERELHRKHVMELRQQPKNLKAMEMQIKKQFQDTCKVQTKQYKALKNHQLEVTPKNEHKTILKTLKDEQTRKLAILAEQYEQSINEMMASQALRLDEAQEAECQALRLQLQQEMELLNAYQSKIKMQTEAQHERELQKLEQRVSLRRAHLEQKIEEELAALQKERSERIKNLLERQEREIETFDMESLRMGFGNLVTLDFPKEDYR
smiles,measurement,setting,value
c1ccc(-c2cnc(Nc3ccc(OCCN4CCCC4)cc3)s2)cc1,residual activity,[1],72%
same,residual activity,[2],74%
same,residual activity,[3],82%
same,residual activity,[4],28%
same,residual activity,[5],81%
same,residual activity,[6],21%
same,residual activity,[7],82%
